According to PubChem BioAssay (Tox21):
Inconclusive results are not listed. Activity calls are given as the source filed them. Unless noted, calls follow the shape of the full dose curve.

Columns and labels:
[1] = qHTS assay to identify small molecule agonists of the peroxisome proliferator-activated receptor delta (PPARd) signaling pathway - cell viability counter screen (AID 743211; active = well fitted curve in the direction sought with a large enough effect in the repeat runs; an effect the other way counts as inactive or inconclusive; also: nearly all actives have a fitted effect of over 55% in size)
Procedure, shortened: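 qHTS cell viability: PPARd-bla HEK293H; 17 h cpd, 37C; CellTiter-Glo, luminescence at 30 min RT.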

[2] = qHTS assay to identify small molecule antagonists of the peroxisome proliferator-activated receptor delta (PPARd) signaling pathway - cell viability counter screen (AID 743213; active = well fitted curve in the direction sought with a large enough effect in the repeat runs; an effect the other way counts as inactive or inconclusive; also: nearly all actives have a fitted effect of over 50% in size)
Procedure, shortened: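 In this counter screen, HEK293H cells carrying a UAS-beta-lactamase reporter are co-treated with test compounds and 300 nM L165041 (final) for 17 h at 37 C; cell viability is quantified by CellTiter-Glo luminescence.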

[3] = qHTS assay to identify small molecule agonists of the farnesoid-X-receptor (FXR) signaling pathway - cell viability counter screen (AID 743218; active = well fitted curve in the direction sought with a large enough effect in the repeat runs; an effect the other way counts as inactive or inconclusive; also: nearly all actives have a fitted effect of over 45% in size)
Procedure, shortened: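 FXR-UAS-bla HEK 293T cells, plated 5 h at 37 C, were exposed to compounds for 16 h at 37 C. CellTiter-Glo was then added to the same wells as the bla readout; luminescence read after 30 min at room temperature.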

[4] = target: Vitamin D3 receptor (Homo sapiens) (UniProt P11473); test: qHTS assay to identify small molecule agonists of the vitamin D receptor (VDR) signaling pathway (AID 743222)
Chain of Vitamin D3 receptor (Homo sapiens) (P11473 whole entry, looked up): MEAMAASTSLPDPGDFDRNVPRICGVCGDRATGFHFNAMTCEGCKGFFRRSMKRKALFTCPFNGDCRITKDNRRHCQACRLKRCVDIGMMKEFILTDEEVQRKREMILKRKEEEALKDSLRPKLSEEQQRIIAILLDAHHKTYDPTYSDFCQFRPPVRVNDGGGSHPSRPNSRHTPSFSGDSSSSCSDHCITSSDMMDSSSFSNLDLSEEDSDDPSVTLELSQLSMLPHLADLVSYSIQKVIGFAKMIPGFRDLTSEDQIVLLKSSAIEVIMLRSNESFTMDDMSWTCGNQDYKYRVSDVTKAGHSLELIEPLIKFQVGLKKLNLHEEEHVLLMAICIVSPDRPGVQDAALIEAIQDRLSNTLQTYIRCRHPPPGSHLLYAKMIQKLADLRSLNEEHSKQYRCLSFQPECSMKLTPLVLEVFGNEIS
Procedure, shortened: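 VDR-bla cells were plated 4 h at 37C/5% CO2, then exposed to compounds in DMSO for 16 h. After LiveBLAzer B/G FRET substrate addition and 2 h at room temperature, beta-lactamase reporter fluorescence was read.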

[5] = qHTS assay to identify small molecule agonists of the vitamin D receptor (VDR) signaling pathway - cell viability counter screen (AID 743224; active = well fitted curve in the direction sought with a large enough effect in the repeat runs; an effect the other way counts as inactive or inconclusive; also: series mostly up to about 63 µM; nearly all actives have a fitted effect of over 50% in size)
Procedure, shortened: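 VDR-bla cells were preincubated 4 h at 37C/5% CO2, then exposed to compounds for 16 h. After the 2 h room-temperature bla FRET read, CellTiter-Glo was added to the same wells and luminescence read after 30 min.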

[6] = qHTS assay to identify small molecule antagonists of the vitamin D receptor (VDR) signaling pathway - cell viability counter screen (AID 743225; active = well fitted curve in the direction sought with a large enough effect in the repeat runs; an effect the other way counts as inactive or inconclusive; also: nearly all actives have a fitted effect of over 50% in size)
Procedure, shortened: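 Parallel cytotoxicity test: VDR-UAS-bla HEK 293T, 3 nM (final) 1-alpha,25-dihydroxyvitamin D3 with test compound, 16 h, 37C. Endpoint is CellTiter-Glo luminescence in the same wells.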

[7] = qHTS assay to identify small molecule agonists of the NFkB signaling pathway - cell viability counter screen (AID 1159515); also: series mostly up to about 61 µM; nearly all actives have a fitted effect of over 55% in size
Procedure, shortened: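 NFkB-bla ME-180 cells, 2,000/well, were plated overnight at 37 C, 5% CO2, then exposed to compounds in DMSO for 5 hr. After the bla FRET read, CellTiter-Glo was added to the same wells; luminescence was read after 30 min at room temperature.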

[8] = qHTS assay to identify small molecule agonists of the endoplasmic reticulum stress response signaling pathway - cell viability counter screen (AID 1159517);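 also: HeLa cells carrying an ER stress response element beta-lactamase reporter; series mostly up to about 61 µM; nearly all actives have a fitted effect of over 50% in size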
Procedure, shortened: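 Luminescence readout: CellTiter-Glo, 30 min RT, same wells as the ESRE-bla reporter read. HeLa ESRE-bla, 1,500 cells/well, o/n 37 C; cpd 5 hr 37 C/5% CO2.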

[9] = qHTS assay to identify small molecule antagonists of the retinoid-related orphan receptor gamma (ROR-gamma) signaling pathway - cell viability counter screen (AID 1159520; active = well fitted curve in the direction sought with a large enough effect in the repeat runs; an effect the other way counts as inactive or inconclusive; also: nearly all actives have a fitted effect of over 50% in size)
Procedure, shortened: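 Tet-on ROR gamma CHO cells (1,000/well) were plated 4 hr, given compounds in DMSO for 2 hr at 37 C, then induced with 1 uM final doxycycline for 16 hr. Viability was read as ATP by CellTiter-Glo luminescence after 30 min.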

[10] = target: Nuclear receptor ROR-gamma (Homo sapiens) (UniProt P51449); test: qHTS assay to identify small molecule antagonists of the retinoid-related orphan receptor gamma (ROR-gamma) signaling pathway (AID 1159521; active = well fitted curve in the direction sought with a large enough effect in the repeat runs; an effect the other way counts as inactive or inconclusive)
Procedure, shortened: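 Decreased RORE-driven luciferase luminescence indicates antagonism. Tet-on RORγ CHO cells received compound, then 1 uM final doxycycline 2 h later; signal read after 16 h incubation.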

[11] = qHTS assay to identify small molecule agonists of the AP-1 signaling pathway - cell viability counter screen (AID 1159525); also: nearly all actives have a fitted effect of over 55% in size
Procedure, shortened: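 ME-180 AP-1-bla, 2500 cells/well, Opti-MEM + 0.5% dialyzed FBS; overnight 37 °C; cpd 15-pt titration, 5 h 37 °C; CellTiter-Glo 30 min RT; luminescence read; normalised to TOAB and DMSO controls.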

[12] = qHTS assay to identify small molecule agonists of the AP-1 signaling pathway (AID 1159526)
[13] = target: Retinoic acid receptor RXR-alpha (Homo sapiens) (UniProt P19793); test: qHTS assay to identify small molecule agonists of the RXR signaling pathway (AID 1159527); also: nearly all actives have a fitted effect of over 35% in size
Chain of Retinoic acid receptor RXR-alpha (Homo sapiens) (P19793 whole entry, looked up): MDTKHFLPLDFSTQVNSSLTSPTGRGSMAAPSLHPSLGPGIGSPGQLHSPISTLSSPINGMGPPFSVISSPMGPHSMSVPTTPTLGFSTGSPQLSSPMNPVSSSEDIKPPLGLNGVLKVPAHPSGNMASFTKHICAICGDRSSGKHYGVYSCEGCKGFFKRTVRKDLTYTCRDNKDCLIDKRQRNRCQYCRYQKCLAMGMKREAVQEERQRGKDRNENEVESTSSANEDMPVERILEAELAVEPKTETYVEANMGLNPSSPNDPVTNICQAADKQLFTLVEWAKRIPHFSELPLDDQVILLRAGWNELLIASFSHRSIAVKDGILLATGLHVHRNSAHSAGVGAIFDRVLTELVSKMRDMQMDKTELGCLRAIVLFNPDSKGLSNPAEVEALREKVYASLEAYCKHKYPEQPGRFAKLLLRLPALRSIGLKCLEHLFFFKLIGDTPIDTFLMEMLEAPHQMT
Procedure, shortened: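 16 hr incubation of compound-treated RXR-alpha-UAS-bla HEK 293T cells (2% charcoal-stripped FBS, 37 C) preceded a 2 hr room-temperature LiveBLAzer FRET substrate step and blue/green fluorescence measurement.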

[14] = target: Bile acid receptor (Homo sapiens) (UniProt Q96RI1); test: qHTS assay to identify small molecule antagonists of the farnesoid-X-receptor (FXR) signaling pathway (AID 743217; active = well fitted inhibition curve with a large enough effect in the signal ratio in the repeat runs, not every such curve was filed as active; the % refers to the signal ratio)
Chain of Bile acid receptor (Homo sapiens) (Q96RI1 whole entry, looked up): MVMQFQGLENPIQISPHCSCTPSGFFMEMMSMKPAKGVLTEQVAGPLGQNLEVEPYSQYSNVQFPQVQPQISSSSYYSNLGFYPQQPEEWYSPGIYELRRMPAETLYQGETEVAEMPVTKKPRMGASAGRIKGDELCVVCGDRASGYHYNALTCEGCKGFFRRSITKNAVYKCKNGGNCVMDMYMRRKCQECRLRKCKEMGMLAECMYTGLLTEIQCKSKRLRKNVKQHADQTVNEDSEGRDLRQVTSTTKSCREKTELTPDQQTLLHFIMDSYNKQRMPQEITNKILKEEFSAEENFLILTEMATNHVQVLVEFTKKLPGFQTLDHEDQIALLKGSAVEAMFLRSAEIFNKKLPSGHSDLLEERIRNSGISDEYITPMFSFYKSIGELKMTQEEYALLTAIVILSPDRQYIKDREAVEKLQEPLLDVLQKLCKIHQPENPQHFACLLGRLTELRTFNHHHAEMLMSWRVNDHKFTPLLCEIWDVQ
Procedure, shortened: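 FXR-UAS-bla HEK 293T cells pre-incubated 5 h at 37 °C, then exposed to compounds with chenodeoxycholic acid (50 uM final) for 16 h at 37 °C. Beta-lactamase reporter read by LiveBLAzer B/G FRET substrate fluorescence after 2 h at room temperature.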

[15] = target: Bile acid receptor (Homo sapiens) (UniProt Q96RI1); test: qHTS assay to identify small molecule agonists of the farnesoid-X-receptor (FXR) signaling pathway (AID 743220; active = well fitted activation curve with a large enough effect in the signal ratio in the repeat runs, not every such curve was filed as active; the % refers to the signal ratio)
Procedure, shortened: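 Beta-lactamase reporter under UAS control in GeneBLAzer FXR HEK 293T cells (5000/well) measured with LiveBLAzer FRET substrate after 2 h at room temperature. Compound exposure lasted 16 h at 37C.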

[16] = qHTS assay to identify small molecule antagonists of the farnesoid-X-receptor (FXR) signaling pathway - cell viability counter screen (AID 743221; active = well fitted cell-killing curve with a large enough effect in the repeat runs, not every such curve was filed as active; also: nearly all actives have a fitted effect of over 50% in size)
Procedure, shortened: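 After a 5 h settling period, FXR-bla HEK 293T cells receive compound and chenodeoxycholic acid (50 uM final) and incubate 16 h at 37 C; CellTiter-Glo luminescence, read after 30 min at room temperature, reports cell viability.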

[17] = target: Peroxisome proliferator-activated receptor delta (Homo sapiens) (UniProt Q03181); test: qHTS assay to identify small molecule agonists of the peroxisome proliferator-activated receptor delta (PPARd) signaling pathway (AID 743212)
Chain of Peroxisome proliferator-activated receptor delta (Homo sapiens) (Q03181 whole entry, looked up): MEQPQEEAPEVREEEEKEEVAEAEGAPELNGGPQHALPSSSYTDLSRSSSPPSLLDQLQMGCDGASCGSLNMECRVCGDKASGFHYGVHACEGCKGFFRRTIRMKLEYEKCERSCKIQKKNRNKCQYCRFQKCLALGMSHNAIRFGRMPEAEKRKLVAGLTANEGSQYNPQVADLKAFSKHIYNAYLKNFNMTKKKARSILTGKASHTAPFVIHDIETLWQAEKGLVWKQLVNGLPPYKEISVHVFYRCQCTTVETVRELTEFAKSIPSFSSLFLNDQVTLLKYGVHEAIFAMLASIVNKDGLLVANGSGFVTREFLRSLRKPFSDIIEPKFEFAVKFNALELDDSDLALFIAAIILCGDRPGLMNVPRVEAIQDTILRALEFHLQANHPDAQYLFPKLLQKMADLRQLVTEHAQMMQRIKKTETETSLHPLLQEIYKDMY
Procedure, shortened: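 GeneBLAzer PPARd UAS-bla HEK293H cells (beta-lactamase reporter under UAS control), plated and rested 5 h at 37 C, then exposed to compounds in DMSO at 37 C; LiveBLAzer B/G FRET substrate added, 2 h room temperature, fluorescence read.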

[18] = target: Peroxisome proliferator-activated receptor delta (Homo sapiens) (UniProt Q03181); test: qHTS assay to identify small molecule antagonists of the peroxisome proliferator-activated receptor delta (PPARd) signaling pathway (AID 743215; active = well fitted inhibition curve with a large enough effect in the signal ratio in the repeat runs, not every such curve was filed as active; the % refers to the signal ratio;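 also: cells stimulated with agonist L165041 at 300 nM final during compound exposure; series mostly up to about 62 µM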)
Procedure, shortened: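 PPARd UAS-bla HEK293H cells were pre-incubated 5 h at 37 C, then given test compounds in DMSO plus agonist L165041 (300 nM final). After 17 h at 37 C, beta-lactamase FRET substrate was added; fluorescence read after 2 h at room temperature.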

[19] = target: Vitamin D3 receptor (Homo sapiens) (UniProt P11473); test: qHTS assay to identify small molecule antagonists of the vitamin D receptor (VDR) signaling pathway (AID 743223; active = well fitted inhibition curve with a large enough effect in the signal ratio in the repeat runs, not every such curve was filed as active; the % refers to the signal ratio)
Procedure, shortened: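 Reporter line VDR-bla; stimulus 1alpha,25-(OH)2 vitamin D3, 3 nM final; compound co-addition, 16 h 37C/5% CO2; LiveBLAzer B/G substrate 2 h RT; fluorescence intensity.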

Measured: Potency

CN(C)[C@@H]1C(=O)C(C(=O)NCN2CCCC2)=C(O)[C@@]2(O)C(=O)C3=C(O)c4c(O)cccc4[C@@](C)(O)C3C[C@@H]12 (stereo partly specified)
inactive: [1] | [2] | [3] | [4] | [5] | [6] | [7] | [8] | [9] | [10] | [11] | [12] | [13]

CCCCCCCCN1CCCC1=O
inactive: [2] | [14] | [3] | [15] | [16] | [4] | [5] | [6] | [7] | [8] | [9] | [10] | [11] | [12] | [13]

CCOC(=O)COC(=O)c1ccccc1C(=O)OCC
inactive: [1] | [17] | [2] | [18] | [3] | [16] | [4] | [19] | [5] | [6] | [7] | [8] | [9] | [10] | [11] | [12] | [13]

COCCOCC(OC)OC
inactive: [1] | [17] | [2] | [14] | [3] | [15] | [16] | [4] | [19] | [5] | [6] | [7] | [8] | [9] | [10] | [11] | [12] | [13]

CCO[Si](OCC)(OCC)c1ccccc1
inactive: [1] | [2] | [14] | [15] | [16] | [4] | [19] | [5] | [6] | [7] | [8] | [9] | [11] | [12] | [13]

C[C@@H]1CCC[C@H](C)N1
inactive: [1] | [2] | [16] | [4] | [19] | [5] | [7] | [8] | [9] | [10] | [11] | [12] | [13]

CC[N+](C)(CC)CCOC(=O)C1c2ccccc2Oc2ccccc21
inactive: [1] | [17] | [2] | [18] | [3] | [16] | [4] | [19] | [5] | [6] | [7] | [8] | [9] | [10] | [11] | [12] | [13]

Nc1ccn([C@@H]2O[C@H](CO)[C@@H](O)[C@@H]2O)c(=O)n1
inactive: [17] | [2] | [18] | [15] | [16] | [4] | [19] | [5] | [6] | [7] | [8] | [9] | [11] | [12] | [13]

CC/C=C\CCOC(C)OCC (stereo unspecified)
inactive: [1] | [17] | [2] | [18] | [3] | [16] | [19] | [5] | [6] | [7] | [8] | [9] | [10] | [11] | [12] | [13]

C[N+]1(C)CCCC(OC(=O)C(O)(c2ccccc2)c2ccccc2)C1 (stereo unspecified)
inactive: [1] | [17] | [2] | [18] | [14] | [3] | [15] | [4] | [19] | [5] | [6] | [7] | [8] | [9] | [10] | [11] | [12] | [13]

Cc1ccc(C(=O)c2ccc(CC(=O)O)n2C)cc1
inactive: [1] | [3] | [16] | [19] | [5] | [6] | [7] | [8] | [9] | [10] | [11] | [12] | [13]

CC(=O)N1C[C@H](O)C[C@H]1C(=O)O
inactive: [1] | [17] | [2] | [18] | [14] | [15] | [16] | [4] | [19] | [5] | [6] | [7] | [8] | [9] | [10] | [11] | [12] | [13]

CC(C)C1CCC(O)CC1 (stereo unspecified)
inactive: [1] | [2] | [16] | [4] | [19] | [5] | [6] | [7] | [8] | [9] | [10] | [11] | [12] | [13]

CC(=O)Oc1cccc(C)c1
inactive: [1] | [17] | [2] | [18] | [3] | [16] | [5] | [6] | [7] | [8] | [9] | [10] | [11] | [12] | [13]

[K+]
inactive: [1] | [17] | [2] | [18] | [14] | [3] | [15] | [16] | [4] | [5] | [6] | [7] | [8] | [9] | [10] | [11] | [12] | [13]

CCNS(=O)(=O)c1ccc(C)cc1
inactive: [17] | [2] | [18] | [3] | [16] | [5] | [6] | [7] | [8] | [9] | [10] | [11] | [12] | [13]

COc1ccccc1OCC1CNC(=O)O1 (stereo unspecified)
inactive: [1] | [17] | [2] | [18] | [16] | [4] | [19] | [5] | [6] | [7] | [8] | [9] | [10] | [11] | [12] | [13]

CCCC[N+](C)(CCCC)CCCC
inactive: [1] | [17] | [2] | [18] | [16] | [4] | [19] | [5] | [6] | [7] | [8] | [9] | [10] | [11] | [12] | [13]

CCCCCCC#CC(=O)OC
inactive: [1] | [17] | [2] | [18] | [3] | [16] | [5] | [6] | [7] | [8] | [9] | [10] | [11] | [12] | [13]
